# Source: the supplement of paper PMC11001985
# A number with no mark means an inactive call.
# Compound: C#CCNC(=O)CCSSCCC(=O)NCCc1ccc(C=O)c(C=O)c1
# Test: lysine labeling ratio R10:1 (500 µM / 50 µM probe), SILAC-ABPP in living cells; higher = lower intrinsic lysine reactivity toward the probe, active = 2 or less
# Conditions: HeLa; probe concentrations 500 vs 50 µM
# In short: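 Forward and reverse SILAC label swaps were used with living light and heavy HeLa cells in PBS at room temperature, which were given an alkyne-tagged, disulfide-linked lysine probe at 50 µM or 500 µM. R is the per-lysine filtered median high-probe/low-probe MS1 peptide ratio, with the median then taken across both swap directions. Values are limited to 20.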
# Sequence of UniProt P21333 (P21333 whole entry): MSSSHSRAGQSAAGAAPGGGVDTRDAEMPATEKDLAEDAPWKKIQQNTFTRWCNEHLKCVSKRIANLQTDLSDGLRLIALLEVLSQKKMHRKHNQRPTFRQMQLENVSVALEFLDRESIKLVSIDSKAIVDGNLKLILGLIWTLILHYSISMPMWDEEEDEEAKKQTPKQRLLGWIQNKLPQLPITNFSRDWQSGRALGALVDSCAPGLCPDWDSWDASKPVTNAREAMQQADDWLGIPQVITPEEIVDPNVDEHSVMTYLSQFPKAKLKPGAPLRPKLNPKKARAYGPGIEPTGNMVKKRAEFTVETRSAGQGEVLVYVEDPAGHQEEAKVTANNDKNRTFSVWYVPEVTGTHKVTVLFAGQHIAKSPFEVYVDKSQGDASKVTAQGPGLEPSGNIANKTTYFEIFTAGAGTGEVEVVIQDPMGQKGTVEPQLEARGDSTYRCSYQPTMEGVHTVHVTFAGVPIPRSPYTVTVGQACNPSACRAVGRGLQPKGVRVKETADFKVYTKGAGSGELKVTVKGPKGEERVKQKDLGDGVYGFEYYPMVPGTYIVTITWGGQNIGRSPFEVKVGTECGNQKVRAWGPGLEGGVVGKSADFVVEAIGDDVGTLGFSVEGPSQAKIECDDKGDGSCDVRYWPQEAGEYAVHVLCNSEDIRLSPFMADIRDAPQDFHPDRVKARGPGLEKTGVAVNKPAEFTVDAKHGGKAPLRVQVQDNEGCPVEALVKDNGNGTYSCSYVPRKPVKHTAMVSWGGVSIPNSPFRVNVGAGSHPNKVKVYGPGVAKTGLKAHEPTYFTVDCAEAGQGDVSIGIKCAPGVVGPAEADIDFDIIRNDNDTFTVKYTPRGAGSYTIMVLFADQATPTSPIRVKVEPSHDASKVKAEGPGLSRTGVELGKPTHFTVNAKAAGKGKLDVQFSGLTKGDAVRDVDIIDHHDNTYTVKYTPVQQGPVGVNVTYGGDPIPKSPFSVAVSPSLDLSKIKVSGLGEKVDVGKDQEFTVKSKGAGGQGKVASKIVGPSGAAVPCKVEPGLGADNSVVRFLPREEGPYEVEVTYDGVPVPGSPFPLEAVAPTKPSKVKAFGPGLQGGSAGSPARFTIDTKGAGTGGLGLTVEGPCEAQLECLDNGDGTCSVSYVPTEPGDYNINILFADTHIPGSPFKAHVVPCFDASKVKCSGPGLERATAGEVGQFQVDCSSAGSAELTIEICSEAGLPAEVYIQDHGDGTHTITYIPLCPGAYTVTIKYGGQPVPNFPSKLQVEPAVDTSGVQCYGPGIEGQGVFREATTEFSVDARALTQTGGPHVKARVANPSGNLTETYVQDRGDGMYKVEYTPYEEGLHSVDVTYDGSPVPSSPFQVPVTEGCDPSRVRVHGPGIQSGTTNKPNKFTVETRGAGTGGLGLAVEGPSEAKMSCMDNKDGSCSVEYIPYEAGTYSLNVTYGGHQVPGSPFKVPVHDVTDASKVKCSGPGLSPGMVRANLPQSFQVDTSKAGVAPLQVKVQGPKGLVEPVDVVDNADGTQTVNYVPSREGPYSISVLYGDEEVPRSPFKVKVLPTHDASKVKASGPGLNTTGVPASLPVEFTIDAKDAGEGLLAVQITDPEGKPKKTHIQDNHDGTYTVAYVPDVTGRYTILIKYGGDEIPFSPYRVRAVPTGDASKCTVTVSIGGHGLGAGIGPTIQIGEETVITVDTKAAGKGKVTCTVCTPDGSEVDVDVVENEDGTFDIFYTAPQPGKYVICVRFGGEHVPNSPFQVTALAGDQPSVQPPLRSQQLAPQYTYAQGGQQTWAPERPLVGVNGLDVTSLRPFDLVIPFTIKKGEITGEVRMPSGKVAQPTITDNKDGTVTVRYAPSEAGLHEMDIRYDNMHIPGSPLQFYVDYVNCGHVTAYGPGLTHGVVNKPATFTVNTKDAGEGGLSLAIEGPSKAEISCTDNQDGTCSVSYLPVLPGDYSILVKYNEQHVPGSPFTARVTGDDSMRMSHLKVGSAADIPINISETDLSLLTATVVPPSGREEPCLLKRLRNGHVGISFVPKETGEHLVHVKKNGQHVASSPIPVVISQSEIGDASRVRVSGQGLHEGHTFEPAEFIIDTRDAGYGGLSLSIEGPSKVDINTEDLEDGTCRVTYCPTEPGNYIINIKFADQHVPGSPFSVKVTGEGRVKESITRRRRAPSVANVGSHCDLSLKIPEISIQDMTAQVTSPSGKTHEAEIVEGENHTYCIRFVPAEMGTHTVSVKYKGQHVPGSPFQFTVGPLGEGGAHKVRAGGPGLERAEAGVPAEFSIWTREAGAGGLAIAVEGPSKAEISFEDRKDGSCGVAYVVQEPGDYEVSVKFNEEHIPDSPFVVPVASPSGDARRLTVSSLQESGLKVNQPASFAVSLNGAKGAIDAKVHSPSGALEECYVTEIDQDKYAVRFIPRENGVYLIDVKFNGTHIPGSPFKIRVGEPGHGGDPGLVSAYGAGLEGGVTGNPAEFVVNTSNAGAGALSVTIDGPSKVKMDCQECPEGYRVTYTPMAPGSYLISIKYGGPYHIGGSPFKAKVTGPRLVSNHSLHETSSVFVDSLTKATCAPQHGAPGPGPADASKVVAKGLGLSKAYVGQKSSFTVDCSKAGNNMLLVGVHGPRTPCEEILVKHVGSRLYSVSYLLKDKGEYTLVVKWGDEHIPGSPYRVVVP
# Sequence of UniProt Q6EMK4 (Q6EMK4 whole entry, looked up): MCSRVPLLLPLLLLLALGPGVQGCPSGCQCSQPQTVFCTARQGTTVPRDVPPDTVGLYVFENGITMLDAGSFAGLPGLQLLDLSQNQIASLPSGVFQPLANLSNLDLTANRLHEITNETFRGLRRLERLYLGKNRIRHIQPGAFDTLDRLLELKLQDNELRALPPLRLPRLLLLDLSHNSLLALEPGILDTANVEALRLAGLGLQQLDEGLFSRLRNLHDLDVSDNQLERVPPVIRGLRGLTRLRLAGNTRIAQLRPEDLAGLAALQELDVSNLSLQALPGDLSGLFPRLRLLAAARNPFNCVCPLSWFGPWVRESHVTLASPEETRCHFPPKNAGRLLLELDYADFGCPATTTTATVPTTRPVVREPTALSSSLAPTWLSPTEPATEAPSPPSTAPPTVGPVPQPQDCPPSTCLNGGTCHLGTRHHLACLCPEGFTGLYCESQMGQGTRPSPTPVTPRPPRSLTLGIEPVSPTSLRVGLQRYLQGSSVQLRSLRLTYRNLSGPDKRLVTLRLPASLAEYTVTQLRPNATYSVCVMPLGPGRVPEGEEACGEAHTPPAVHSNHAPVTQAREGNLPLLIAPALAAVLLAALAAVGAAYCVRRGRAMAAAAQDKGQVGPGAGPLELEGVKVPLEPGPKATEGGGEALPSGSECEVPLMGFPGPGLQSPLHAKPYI
# Sequence of UniProt O43854 (O43854 whole entry): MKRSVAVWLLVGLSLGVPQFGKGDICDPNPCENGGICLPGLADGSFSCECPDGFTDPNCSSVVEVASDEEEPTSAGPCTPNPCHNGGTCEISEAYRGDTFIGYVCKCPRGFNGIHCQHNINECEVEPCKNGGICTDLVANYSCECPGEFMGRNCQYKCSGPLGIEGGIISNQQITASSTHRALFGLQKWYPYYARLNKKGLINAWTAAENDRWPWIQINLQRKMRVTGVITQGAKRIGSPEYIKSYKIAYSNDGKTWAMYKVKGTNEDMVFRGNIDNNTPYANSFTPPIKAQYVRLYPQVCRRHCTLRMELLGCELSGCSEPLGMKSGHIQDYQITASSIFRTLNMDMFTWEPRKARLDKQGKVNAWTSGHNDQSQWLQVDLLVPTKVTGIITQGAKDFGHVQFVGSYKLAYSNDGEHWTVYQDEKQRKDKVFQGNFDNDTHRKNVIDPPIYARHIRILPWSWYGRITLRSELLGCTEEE
# Sequence of UniProt Q71U36 (Q71U36 whole entry): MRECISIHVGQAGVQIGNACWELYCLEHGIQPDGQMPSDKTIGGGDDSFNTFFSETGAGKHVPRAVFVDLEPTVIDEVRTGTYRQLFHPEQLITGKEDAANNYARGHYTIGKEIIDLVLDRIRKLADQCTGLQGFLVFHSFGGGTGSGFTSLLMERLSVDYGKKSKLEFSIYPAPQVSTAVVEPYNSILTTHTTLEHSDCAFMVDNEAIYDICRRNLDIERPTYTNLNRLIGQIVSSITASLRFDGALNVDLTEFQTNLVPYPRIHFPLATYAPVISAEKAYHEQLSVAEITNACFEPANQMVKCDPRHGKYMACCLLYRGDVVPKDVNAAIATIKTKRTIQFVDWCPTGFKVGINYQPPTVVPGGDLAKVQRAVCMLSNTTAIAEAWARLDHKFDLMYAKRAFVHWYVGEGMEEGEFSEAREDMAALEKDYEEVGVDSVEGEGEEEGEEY
# Sequence of UniProt P11279 (P11279 whole entry): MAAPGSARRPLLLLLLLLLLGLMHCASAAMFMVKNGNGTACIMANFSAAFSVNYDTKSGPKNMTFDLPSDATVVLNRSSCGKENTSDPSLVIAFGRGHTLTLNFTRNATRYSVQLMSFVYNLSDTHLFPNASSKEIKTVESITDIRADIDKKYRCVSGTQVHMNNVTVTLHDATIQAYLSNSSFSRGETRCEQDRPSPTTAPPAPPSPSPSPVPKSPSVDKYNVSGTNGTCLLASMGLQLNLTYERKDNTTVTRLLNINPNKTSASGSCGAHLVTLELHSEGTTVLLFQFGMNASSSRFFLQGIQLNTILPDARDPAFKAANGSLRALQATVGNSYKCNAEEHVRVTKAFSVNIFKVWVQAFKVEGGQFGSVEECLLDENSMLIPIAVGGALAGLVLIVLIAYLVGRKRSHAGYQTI
# Sequence of UniProt Q92688 (Q92688 whole entry): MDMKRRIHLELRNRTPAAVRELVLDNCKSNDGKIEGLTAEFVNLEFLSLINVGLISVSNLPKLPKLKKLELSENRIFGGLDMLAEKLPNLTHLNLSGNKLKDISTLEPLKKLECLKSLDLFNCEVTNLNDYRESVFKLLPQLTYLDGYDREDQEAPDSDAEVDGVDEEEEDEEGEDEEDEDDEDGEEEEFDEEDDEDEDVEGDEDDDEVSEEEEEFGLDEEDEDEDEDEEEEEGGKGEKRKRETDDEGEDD
row,Target,lysine labeling ratio R10:1
1,EDIL3 (lysine site: K290) (UniProt O43854),2.39
2,VASN (lysine site: K506) (UniProt Q6EMK4),5.1
3,FLNA (lysine site: K2025) (UniProt P21333),3.25
4,UniProt Q15286 (lysine site: K121),0.72 (active)
5,SUB1 (lysine site: K80) (UniProt P53999),1.69 (active)
6,ANP32B (lysine site: K68) (UniProt Q92688),1.78 (active)
7,RPL10A (lysine site: K196) (UniProt P62906),2.81
8,UniProt P62851 (lysine site: K66),2.69
9,UniProt Q9NYQ6 (lysine site: K324),0.873 (active)
10,LAMP1 (lysine site: K137) (UniProt P11279),2.74
11,DDX5 (lysine site: K264) (UniProt P17844),7.01
12,GDI2 (lysine site: K435) (UniProt P50395),4.66
13,UniProt Q8WXI7 (lysine site: K13384),7.85
14,ALDOA (lysine site: K14) (UniProt P04075),5.1
15,PTPRF (lysine site: K1103) (UniProt P10586),7.4
16,TUBA1A (lysine site: K336) (UniProt Q71U36),2 (active)
17,UniProt Q15149 (lysine site: K1055),1.98 (active)
